Cruzain inh Det: qHTS Assay for Promiscuous and Specific Inhibitors of Cruzain (with detergent). Cruzipain (Trypanosoma cruzi), P25779. Potency, µM, for the others: max response, negative = inhibition, actives largely listed as inhibitors. purified cruzain, Z-FR-AMC fluorescence, 0.01% Triton. 0.43% of 200,000 active;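 further: plate controls were neutral wells for no effect and buffer without enzyme for full effect; nearly all actives have a fitted effect of over 40% in size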
Target sequence (P25779 123-467 limits assumed): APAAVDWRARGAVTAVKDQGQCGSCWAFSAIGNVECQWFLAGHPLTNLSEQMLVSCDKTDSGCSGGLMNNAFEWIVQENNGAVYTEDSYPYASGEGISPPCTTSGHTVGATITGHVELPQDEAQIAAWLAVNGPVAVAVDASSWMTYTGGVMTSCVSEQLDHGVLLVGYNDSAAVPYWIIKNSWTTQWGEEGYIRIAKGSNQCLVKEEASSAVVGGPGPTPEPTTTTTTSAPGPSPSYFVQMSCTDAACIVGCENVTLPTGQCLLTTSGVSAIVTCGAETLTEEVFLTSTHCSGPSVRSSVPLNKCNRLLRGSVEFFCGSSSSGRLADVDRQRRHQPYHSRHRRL
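Purified cruzain (1.5 nM final) was preincubated with compounds for 15 min at room temperature in 100 mM sodium acetate pH 5.5, 5 mM DTT, 0.01% Triton X-100. Reaction started with 2 uM Z-FR-AMC; AMC fluorescence change over 60 s gave activity.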
Cruzain inh noDet: qHTS Assay for Promiscuous and Specific Inhibitors of Cruzain (without detergent). purified cruzain, Z-FR-AMC fluorescence, no detergent. Potency, µM, for inactives: max response, negative = inhibition, most hits filed as inhibitors. 2.3% of 200,000 active;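 further: plate controls were enzyme without inhibitor for no effect and buffer without enzyme for full effect; nearly all actives have a fitted effect of over 40% in size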
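Detergent-free condition (0.00005% Triton X-100) in acetate buffer pH 5.5 with DTT. 1.5 nM enzyme and compound were pre-mixed 15 min, then 2 uM Z-FR-AMC substrate added; reaction progress from fluorescence change between first and third reads (60 s).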
Papain counter: qHTS Assay for Inhibitors of Papain: Counterscreen for Cruzain Assay; Potency, µM, inactives show max response, negative = inhibition, hits mostly inhibitors; purified papain, Z-FR-AMC fluorescence cleavage; 41% of 410 active; AID 2161, 2009; shares compounds with Cruzain inh Det;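 further: 0% = no-compound wells and -100% = no-enzyme wells; nearly all actives have a fitted effect of over 35% in size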
Numbers without * were called inactive; u = inconclusive; x = no result given. A selection: hits, their analogues and other compounds. The true share with any hit is near 2.5%. The call rests on the fitted dose curve; in most records, active means well fitted curve in the direction sought with a large enough effect; inconclusive means small, poorly fitted or top-dose-only effect, or another doubt; inactive means no such curve, though single readings can be large; an effect the other way counts as inactive or inconclusive. Potency means the concentration at half of the fitted maximal effect.

SMILES	Cruzain inh Det	Cruzain inh noDet	Papain counter
Cc1ccc(-c2csc(-c3nc(-c4ccc(Br)s4)cs3)n2)cc1	0%	-2%	x
CCOc1ccc(CN2C(=O)c3ccccc3Sc3ccc(C(=O)NCc4ccc(C)cc4)cc32)cc1	-1%	10µM*	8%
COc1cccc(CNC(=O)CCCN2C(=O)CSc3c2c(C)nn3-c2ccccc2)c1OC	-1%	u	x
Cc1ccccc1N1CC(C(=O)Nc2nnc(SCC(=O)Nc3nccs3)s2)CC1=O (configuration not stated)	-11%	-28%	x
COc1cccc(NC(=O)/C(C#N)=C/c2ccc(-c3ccc(C)cc3)o2)c1	-6%	u	x
Cc1cccc(C)c1NC(=O)CS(=O)(=O)c1nc(-c2ccc(Cl)cc2)cn1-c1ccccc1	u	-4%	x
Cc1cc(/C=C2/C(=O)N(C)C(=S)N2C)c(C)n1C1CC1	-9%	-21%	x
CCCCNC(=O)c1ccc2nc(-c3ccco3)c(-c3ccco3)nc2c1	14µM*	16µM*	16µM*
COc1c(F)c(F)c(C(=O)Nc2ccc3oc(-c4ccncc4)nc3c2)c(F)c1F	1%	u	x
CCNc1nc(C#N)nc(NCC)n1	x	x	-8%
O=[N+]([O-])c1ccc2ncccc2c1CCc1c([N+](=O)[O-])ccc2ncccc12	2%	1%	x
CCCN(CCC)c1nc(C#N)nc(N(CCC)CCC)n1	x	x	2.5µM*
O=C(Nc1cccc(C(=O)OCc2cc(=O)n3c4c(sc3n2)CCCC4)c1)c1ccc(Cl)cc1	0%	-1%	x
Cc1ccccc1C(=O)Nc1nc2nc(C)c(C)c(=O)n2[nH]1	4%	-1%	x
CCOc1ccc2c(c1)nc(SCC(=O)c1cccs1)n2C	-2%	10%	x
Brc1cccc(-c2cnn3c(-c4ccccc4)cc(-c4ccccc4)nc23)c1	-1%	u	x
Cc1cc(C)nc(NS(=O)(=O)c2ccc(NC(=O)COc3ccc(C(C)(C)C)cc3)cc2)n1	-14%	u	x
Cc1ccc2[nH]c(=O)c(CN(Cc3ccccc3)Cc3nnnn3Cc3ccco3)cc2c1	x	x	-13%
COCCn1c(=O)c(C)nc2cnc(Nc3ccccc3)nc21	-5%	-1%	x
CCCCSc1nc2c(cnn2-c2ccc(F)cc2)c(=O)[nH]1	-3%	-5%	x
CCCCOC(=O)c1cccc(NC(=O)c2cc3ccccc3o2)c1	-8%	-10%	x
COc1ccc(-n2nc(C(=O)O)c(=O)n(C)c2=O)cc1	-2%	9%	x
COc1ccc(/C=C/C(=O)C(C(N)=O)=C2SCCS2)cc1	-6%	7%	x
O=C(CSC1=Nc2ccccc2C2=NC(Cc3ccccc3)C(=O)N12)Nc1ccccc1C(F)(F)F (configuration not stated)	-6%	-2%	x
C=CCn1c(SCC(=O)NCc2ccco2)nc2sc3c(c2c1=O)CCCC3	-1%	-13%	x
SMILES	Cruzain inh Det	Cruzain inh noDet	Papain counter
O=C(NCCOCCn1c(=O)oc2ccccc21)Nc1ccc(F)cc1	0%	16%	x
C/C(=N\Nc1nc2ccccc2s1)c1cccs1	-11%	-23%	x
Cc1nn(-c2ccc(N3CCOCC3)nn2)c(C)c1CCC(=O)Nc1ccc(F)cc1F	-1%	u	x
COc1ccc(Br)c(C(=O)Nc2cc3c(cc2N2CCCC2)n(C)c(=O)c(=O)n3C)c1	-7%	-9%	x
COCCN(CCOC)S(=O)(=O)c1ccc(C(=O)Nc2nc(C)c(C(C)=O)s2)cc1	-9%	21%	x
COc1ccc(OC)c(NC(=O)N(C)CCc2c(C)nn(C)c2C)c1	0%	0%	x
CCn1cnc2c(Nc3cc(F)cc(F)c3)nc(C#N)nc21	x	x	0.3µM*
C(#Cc1ccccc1)C[N+]1(CC#Cc2ccccc2)CCCC1	-3%	-13%	x
COc1ccc(S(=O)(=O)N(CCc2ccccc2)CC(=O)Nc2cc(C)cc(C)c2)cc1OC	-6%	u	x
CCCN(C(=O)Cn1c(=O)oc2cc(Cl)ccc21)c1ccc(C(C)C)cc1	-2%	-1%	x
CCOc1cccc(-c2nn3c(-c4cc(C)[nH]n4)nnc3s2)c1	1%	-4%	8%
Cc1ccc(S(=O)(=O)N2CCc3cc(C(=O)Nc4ccc(C)c(C)c4)ccc32)cc1	-3%	u	x
CCc1ccc(OCCn2c(CCNC(=O)C3CCCCC3)nc3ccccc32)cc1	x	x	-5%
C=C(C)C(=O)OC1(C(F)(F)F)Oc2cc(C)ccc2NC1=O (configuration not stated)	6.3µM*	7.9µM*	28µM*
COc1ccc(-n2c(C)c([N+](=O)[O-])c3ccc(O)c(CN(C)C)c32)cc1	-21%	25µM*	x
COc1ccccc1-n1cc(-c2ccc(C)cc2)nc1S(=O)(=O)CC(=O)Nc1ccccc1C(F)(F)F	2%	12%	x

Source: PubChem (National Center for Advancing Translational Sciences (NCATS))
